Compound activity as filed in PubChem.
PME-1 primary: PME-1 (human) inhibition | recombinant PME-1, FP-Rh probe fluorescence polarization | Q9Y570 | AID 2130 | inhibition, % at 5.9 µM | 0.53% of 320,000 active;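 active = inhibition above the campaign mean of all compounds plus 3 SD, cut at about 26% in these data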;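 also: competitive labeling of PME-1 active site by serine hydrolase directed probe; inhibitors block probe labeling so polarization falls and inhibition rises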
PAFAH1B2 FP inh: PAFAH1B2 (human) inhibition. P68402. recombinant PAFAH1B2, FP-rhodamine activity probe, fluorescence polarization. inhibition, % at 3.39 µM. 1.2% of 340,000 active. AID 492953;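 active = inhibition above the mean of all tested compounds plus 3 SD, cut at about 24% in these data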
pPAFAH inh: inhibitors of human plasma PAF acetylhydrolase (pPAFAH). Q13093. recombinant pPAFAH, FP-rhodamine probe fluorescence polarization. inhibition, % at 3.39 µM. 1.5% of 330,000 active;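 active = inhibition above the mean inhibition across the screen plus 3 SD, cut at about 25% in these data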;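 also: inhibitors block binding of the rhodamine activity-based probe so polarization drops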
Target sequence (Q13093 whole entry, looked up): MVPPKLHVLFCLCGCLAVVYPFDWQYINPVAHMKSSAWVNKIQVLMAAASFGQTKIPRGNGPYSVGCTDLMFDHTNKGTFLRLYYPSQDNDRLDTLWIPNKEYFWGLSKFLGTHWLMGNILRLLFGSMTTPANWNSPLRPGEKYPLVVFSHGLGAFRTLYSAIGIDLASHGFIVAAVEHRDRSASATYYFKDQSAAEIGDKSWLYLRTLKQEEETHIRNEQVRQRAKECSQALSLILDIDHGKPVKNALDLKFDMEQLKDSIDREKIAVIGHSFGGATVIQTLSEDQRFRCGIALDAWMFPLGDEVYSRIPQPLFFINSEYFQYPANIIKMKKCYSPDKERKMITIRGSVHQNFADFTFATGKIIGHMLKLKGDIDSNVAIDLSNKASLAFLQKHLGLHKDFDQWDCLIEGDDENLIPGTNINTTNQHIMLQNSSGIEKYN
Fam108B counter: blocks mouse Fam108B hydrolase in RBBP9 counter-screen; AID 1947; 0.33% of 300,000 active; inhibition, % at 9.51 µM; recombinant Fam108B, FP-Rh probe fluorescence polarization;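 active = inhibition above the screen mean inhibition plus 3 SD, computed separately per campaign, cut at about 18% in these data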;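 also: inhibitors lower polarization as less probe binds the enzyme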
PAFAH1B3 inh: PAFAH1B3 (human) inhibition. AID 492972. recombinant PAFAH1B3, FP-rhodamine probe, fluorescence polarization. inhibition, % at 3.39 µM. 0.28% of 340,000 active. Q15102;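 active = inhibition above the screen-wide average of all tested compounds plus 3 SD, cut at about 25% in these data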
PAFAH2 inh: inhibitors of human PAFAH2; recombinant PAFAH2, FP-rhodamine activity probe, fluorescence polarization; inhibition, % at 3.39 µM; 0.99% of 340,000 active;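 active = inhibition above the mean over all tested compounds plus 3 SD, cut at about 30% in these data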;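 also: inhibitors block probe labeling of enzyme so polarization drops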
PAFAH2 FP conf: confirmation of human PAFAH2 inhibitors; 65% of 2,300 active; shares compounds with PAFAH2 inh; recombinant PAFAH2, FP-rhodamine activity probe, fluorescence polarization; inhibition, % at 3.39 µM;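 active = mean inhibition over three repeats above a set limit taken from the earlier primary screen, cut at about 30% in these data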;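 also: inhibitor blocks binding of rhodamine activity probe so polarization falls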
Numbers stand for hits; n = inactive; x = no result given. The list is not random: actives were taken first. Their share in the collection is about 2.8%.

SMILES	PME-1 primary	PAFAH1B2 FP inh	pPAFAH inh	Fam108B counter	PAFAH1B3 inh	PAFAH2 inh	PAFAH2 FP conf
COc1ccc(C(=O)OCC(=O)Nc2c(C)cccc2C)c(OC)c1OC	n	n	n	n	n	52.2	42.9
O=C(COC(=O)c1cccc(S(=O)(=O)N2CCOCC2)c1)Nc1ccc2c(c1)OCO2	n	n	n	n	n	65.9	38.4
CCCCCCOC(=O)c1ccc(OC(=O)c2cccnc2)cc1	n	n	n	n	n	41.0	32.4
N/C(Cc1ccc(Cl)cc1)=N\OC(=O)c1ccccc1	n	n	n	n	n	83.5	76.0
Nc1cc2ccncc2c2ccccc12	n	n	n	n	n	n	x
O=c1onc(-c2ccc(Cl)cc2)n1Cc1ccc(F)cc1	n	n	n	n	n	n	x
O=C(COC(=O)C1CC2CCCC(C1)C2=O)Nc1ccc(Cl)cn1 (configuration not stated)	n	n	n	x	n	47	n
CC(C)CCN1C(=O)c2ccc(C(=O)Nc3ccccc3C(=O)O)cc2C1=O	x	n	x	x	n	40	n
COc1ccc(C(C[N+](=O)[O-])c2c(C)[nH]n(-c3ccccc3)c2=O)cc1 (configuration not stated)	n	n	n	n	n	n	x
CSc1ccc(C(=O)Nc2cc(S(=O)(=O)N3CCOCC3)ccc2N2CCOCC2)cc1[N+](=O)[O-]	x	n	x	x	n	n	x
O=C(CCCc1nc2ccccc2s1)Nc1ccc(N2CCOCC2)cc1	n	n	n	n	n	n	x
COCCNC(=O)C1Nc2ccc(C(F)(F)F)cc2C2C=CCC12 (configuration not stated)	n	n	n	n	n	n	x
O=S(=O)(O)c1cccc2cccc(Nc3ccccc3)c12	n	n	n	n	n	31	n
COc1cc(OC)c(C(=O)OCC(=O)NC2CCCCCCC2)cc1OC	x	n	n	x	n	74.7	82.6
Cc1ccc(-c2[nH]ncc2/C=N/n2c(COc3ccccc3)nc3ccccc3c2=O)cc1	n	n	n	n	n	n	x
COc1ccc(S(=O)(=O)Nc2ccc(C)cc2)cc1OC	n	n	n	n	n	n	x
C=CCn1c(SCC(=O)N(C)C2CCCCC2)nnc1C1CC1	x	n	n	x	n	34.3	n
CN(C)/C=C/C(=O)c1ccc(Cl)cc1	n	n	n	n	n	n	x
Cc1ccc(NC(=O)COC(=O)C2=COCCO2)cc1	n	n	n	n	n	47	39
CCOc1ccc(S(=O)(=O)Nc2cccc(C(=O)NCC(c3ccco3)N3CCCC3)c2)cc1 (configuration not stated)	n	n	n	x	n	n	x
O=C(O)c1ccc(OCCCCCCOC2CCCCO2)cc1 (configuration not stated)	n	n	n	n	n	n	x
N#CC1=C(SCC(=O)Nc2cccc3cccnc23)NC(=O)C(C#N)C12CCCCC2 (configuration not stated)	n	n	n	n	n	37.6	n
C[C@@H](N)C(=O)NC[C@H]1O[C@@H](n2cnc3c(N)ncnc32)[C@H](O)[C@@H]1O	x	n	n	x	n	n	x
C#CCOCCOCCOCCNc1nc(N2CCN(C(=O)CCCCCCCCCCNC(=O)Cn3cc(CCCCCN)nn3)CC2)nc(N2CCN(C(=O)CCCCCCCCCCNC(=O)Cn3cc(CCCCCN)nn3)CC2)n1	n	n	n	n	n	n	x
O=C(COC(=O)/C=C/c1cccc(Cl)c1)NC1CCCC1	n	n	n	x	n	74.0	65.6
SMILES	PME-1 primary	PAFAH1B2 FP inh	pPAFAH inh	Fam108B counter	PAFAH1B3 inh	PAFAH2 inh	PAFAH2 FP conf
CCCCNC(=O)c1ccccc1SCC(=O)NC1CCCCCCC1	n	n	n	x	n	36.4	n
COc1ccc(C/C(N)=N/OC(=O)c2cccs2)cc1	n	n	n	n	n	47.0	38.1
O=C(c1ccc(Oc2ccc(C(F)(F)F)cc2[N+](=O)[O-])cc1)N1CCOCC1	n	n	n	n	n	34.4	n
O=[N+]([O-])c1ccc([N+](=O)[O-])c(Nc2ccc(N3CCOCC3)cc2)c1	n	n	n	n	n	n	x
O=C(c1cc([N+](=O)[O-])ccc1N1CCOCC1)N1CCN(S(=O)(=O)c2cc(Cl)ccc2Cl)CC1	n	n	n	n	n	n	x
O=C(COC(=O)c1ccc(O)cc1)Nc1cccc(S(=O)(=O)NC2=NCCCCC2)c1	n	n	n	n	n	39.2	42.6
O=C(CNC(=S)N(CCCN1CCOCC1)Cc1cccs1)NCc1ccccc1Cl	n	n	n	n	n	47	31
